Assay results taken from PubChem BioAssay (NCATS).
Inconclusive results are not listed. Unmarked numbers belong to inactive results. The source made the active and inactive calls. Calls come from the whole dose curve; as a rule, active = well fitted inhibition curve with a large enough effect; inconclusive = small, poorly fitted or top-dose-only effect; inactive = flat fitted curve, though single readings scatter. Peptide text beside a SMILES is read from it.

Each compound was assayed on ICS (assay: qHTS profiling for inhibitors of Plasmodium falciparum proliferation (AID 504749; note: nearly all actives have a fitted effect of over 60% in size;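 for activity, negative = inhibition: 0% = DMSO vehicle and full inhibition = artemisinin control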)). Details: P. falciparum in erythrocytes, SYBR Green DNA, 72 h; series mostly up to 12.8 µM; activity, negative = inhibition: at the top concentration.
Summary of the method: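 P. falciparum-infected erythrocytes (0.3% parasitemia, 2.5% hematocrit) incubated with compound 72 h at 37 C, 5% CO2. Parasite DNA detected by SYBR Green after lysis, overnight at room temperature; normalised to 0.29 uM artemisinin and DMSO.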
Potency is the fitted concentration of half-maximal effect.

SMILES | activity, negative = inhibition | Potency
CCC(C)C(=O)OC1CCC=C2C=CC(C)C(CCC3CC(O)CC(=O)O3)[C@@H]21 (stereo not given in full) | -0.431% [at 28.7 µM] | –
C[C@]1(c2ccccc2)OC(C(=O)O)=CC1=O | 2.29% [at 28.7 µM] | –
OCC1OC([S-])[C@H](O)C(O)C1O.[Au+] (stereo not given in full) | -26.5% [at 28.7 µM] | –
COC(=O)N/N=C/C1=C[N+](=O)c2ccccc2[N+]1=O | -15.3% [at 28.7 µM] | –
CN1CC(=O)N=C1N | -5.97% [at 28.7 µM] | –
CNC1CC(N)[C@H](O)[C@@H](O[C@@H]2OC(CO)C3OC4(OC(C(N)CO)C(O)C(O)C4O)O[C@@H]3[C@H]2O)C1O (stereo not given in full) | 14.3% [at 28.7 µM] | –
COC1C=CO[C@@]2(C)Oc3c(C)c(O)c4c(O)c(c(C=NN5CCN(C)CC5)c(O)c4c3C2=O)NC(=O)/C(C)=C\C=CC(C)C(O)[C@@H](C)C(O)C(C)[C@H](OC(C)=O)C1C (stereo not given in full) | – | 0.0891 µM (active)
CC(=O)N[C@@H]1C(O)OC(CO)C(O)C1O (stereo not given in full) | 6.01% [at 28.7 µM] | –
CCC(CCC(C)C1CCC2C3CC=C4CC(O)CC[C@@]4(C)C3CC[C@@]12C)C(C)C (stereo not given in full) | 15.8% [at 28.7 µM] | –
O=C1OC(CO)C(O)C(O)C1O (stereo not given) | 4.95% [at 28.7 µM] | –
COc1ccc(CC(N)C(=O)NC2C(CO)OC(n3cnc4c(N(C)C)ncnc43)C2O)cc1 (stereo not given) | – | 0.316 µM (active)
CCCC(=O)O[C@]1(C(=O)CO)CCC2[C@@H]3CCC4=CC(=O)CC[C@]4(C)C3C(O)C[C@]21C (stereo not given in full) | 4.83% [at 28.7 µM] | –
COC(=O)C(Cc1ccccc1)NC(=O)C(N)CC(=O)O (stereo not drawn) (H-Asp-Phe-OMe; configuration not given here) | 0.135% [at 28.7 µM] | –
CC1(C)SC2C(N3C(=O)C(c4ccccc4)NC3(C)C)C(=O)N2C1C(=O)O (stereo not given) | -5.6% [at 28.7 µM] | –
CC1CCC(C(C)C)C(=O)C1 (stereo not given) | 13.4% [at 28.7 µM] | –
